Test results from PubChem BioAssay (EPA / NIEHS).
Inconclusive results are not listed. Active and inactive are the calls of the source. Rule for the calls, unless noted: active = hit-call score of the fitted dose curve at least 0.9, where 1 is the maximum; inconclusive = response in the unintended direction; inactive = score below 0.9.

How the values were obtained:
[1] = CCTE_Shafer_MEA_acute_AB: CCTE's Alamar Blue Assay for Cytotoxicity in the Neural Acute Assay, Shafer Lab (AID 2284069);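 note: active compounds lower the viability signal compared with DMSO wells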
In short: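 Resazurin reduction (CellTiter Blue, 1:6 in fresh medium) read at ex 544/em 590 nm marks viability loss relative to DMSO. Cells: primary rat cortical neuron networks on microelectrode arrays, treated after baseline recording at 13 or 15 days in vitro.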

[2] = read-out: urokinase plasminogen activator (uPA), PLAU (gene 5328); experiment: BSK_BE3C_uPA: BioMAP Diversity Plus: BE3C Assay for urokinase plasminogen activator (uPA) Biomarker Activity (AID 2283038; active = hit-call score of the fitted dose curve at least 0.9, where 1 is the maximum; inactive = score below 0.9;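 note: uPA protein level quantified by ELISA in cell cultures; uPA read one day after compound addition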); settings: primary human bronchial epithelial cells; actives raise or lower the signal
In short: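 ELISA read-out of uPA in human lung primary bronchial epithelial cultures, 24 h post-dosing. Gain or loss of signal fitted bidirectionally relative to DMSO baseline; cytotoxicity checked in parallel cultures via SRB total protein stain.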

[3] = target: human Thromboxane A2 Receptor (TXA2), TBXA2R (gene 6915) (UniProt P21731); experiment: NVS_GPCR_hTXA2: NovaScreen (NVS) G Protein-Coupled Receptor Assay for human Thromboxane A2 Receptor (TXA2) (AID 2283282);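 note: actives reduce bound radioligand signal relative to DMSO baseline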
human Thromboxane A2 Receptor (TXA2), TBXA2R (gene 6915), sequence (P21731 whole entry, looked up): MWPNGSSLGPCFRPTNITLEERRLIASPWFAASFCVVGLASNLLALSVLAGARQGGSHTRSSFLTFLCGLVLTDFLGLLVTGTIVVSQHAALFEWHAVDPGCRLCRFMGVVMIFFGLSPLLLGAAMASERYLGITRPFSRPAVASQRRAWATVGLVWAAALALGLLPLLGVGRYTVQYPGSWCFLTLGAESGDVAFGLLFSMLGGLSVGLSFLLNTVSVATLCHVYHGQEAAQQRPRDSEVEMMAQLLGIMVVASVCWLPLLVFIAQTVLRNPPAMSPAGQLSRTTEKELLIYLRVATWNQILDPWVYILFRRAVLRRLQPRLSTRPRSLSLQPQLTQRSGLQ
In short: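 Filter scintillation counting of bound radioligand, human platelet protein, 1 h exposure. Single-concentration duplicates (25 uM) first, concentration-response follow-up for actives. Binding loss scored against DMSO baseline.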

[4] = target: human CYP19A1, CYP19A1 (gene 1588) (UniProt P11511); experiment: NVS_ADME_hCYP19A1: NovaScreen (NVS) CYP450-related Enzyme Activity (ADME) Assay for human CYP19A1 (AID 2283098)
human CYP19A1, CYP19A1 (gene 1588), sequence (P11511 whole entry, looked up): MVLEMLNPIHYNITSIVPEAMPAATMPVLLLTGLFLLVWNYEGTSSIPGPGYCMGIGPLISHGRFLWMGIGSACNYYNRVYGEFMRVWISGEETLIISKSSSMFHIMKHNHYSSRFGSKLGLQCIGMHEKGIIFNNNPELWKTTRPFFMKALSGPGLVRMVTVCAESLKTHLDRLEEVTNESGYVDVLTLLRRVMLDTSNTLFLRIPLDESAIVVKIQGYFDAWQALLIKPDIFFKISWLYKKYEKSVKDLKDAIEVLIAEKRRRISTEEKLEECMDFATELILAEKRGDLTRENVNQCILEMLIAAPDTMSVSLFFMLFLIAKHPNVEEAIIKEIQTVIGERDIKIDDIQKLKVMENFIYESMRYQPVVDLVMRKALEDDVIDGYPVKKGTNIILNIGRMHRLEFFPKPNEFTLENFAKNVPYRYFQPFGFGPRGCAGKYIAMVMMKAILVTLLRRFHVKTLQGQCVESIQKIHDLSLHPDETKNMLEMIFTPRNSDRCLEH
In short: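 Recombinant enzyme in a cell-free format, read 0.5 h after dosing by fluorescence from a fluorogenic substrate. Loss of signal was fitted against acetonitrile as baseline. Primary screen in duplicate at 10 uM, actives then tested in concentration series.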

[5] = STM_H9_OrnithineISnorm_perc: Stemina devTOX quickPredict H9 human embryonic stem cell (hESC)-based Assay for Ornithine (ORN) Metabolite Biomarker, Normalized (AID 2283712; active = hit-call score of the fitted dose curve at least 0.9, where 1 is the maximum; inactive = score below 0.9;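 note: ornithine released into spent medium during last day measured by mass spectrometry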)
In short: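 Cells: undifferentiated H9 hESC. Dosing: 72 h, media replaced every 24 h. Sample: final 24-h conditioned media, 40% acetonitrile. Read: UPLC-HRMS ornithine area vs 13C standard, % DMSO control.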

[6] = STM_H9_CystineISnorm_perc: Stemina devTOX quickPredict H9 human embryonic stem cell (hESC)-based Assay for Cystine (CYSS) Metabolite Biomarker, Normalized (AID 2283713; active = hit-call score of the fitted dose curve at least 0.9, where 1 is the maximum; inactive = score below 0.9)
In short: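 Secreted cystine was measured by UPLC-HRMS in H9 hESC medium after 72h compound exposure with 24-hourly replenishment. Values are standard-normalized areas relative to 0.1% DMSO.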

[7] = CCTE_Shafer_MEA_dev_burst_duration_mean: CCTE's Neural Network Formation Assay for Mean Burst Duration, Shafer Lab (AID 2284045; active = hit-call score of the fitted dose curve at least 0.9, where 1 is the maximum; inactive = score below 0.9)
In short: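 Primary rat cortical neurons on 48-well 16-electrode MEA plates, exposed from day 0 with renewal at DIV 5 and 9; spontaneous activity recorded on days 5, 7, 9, 12. Well-mean burst duration across bursting electrodes, collapsed as trapezoidal AUC; DMSO baseline.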

[8] = CCTE_Mundy_HCI_Cortical_NOG_NeuronCount: CCTE's Neurite Outgrowth Assay in rat cortical cells for Neuron Count, Mundy Lab (AID 2284236);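 note: neurons counted by imaging betaIII-tubulin and Hoechst stained cortical cells; cells exposed to compound for about 48 hours before fixation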
In short: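 Read-out: neuron number by high-content imaging of betaIII-tubulin (Alexa Fluor-488) and Hoechst-labelled rat primary cortical cells.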

[9] = NVS_IC_rCaBTZCHL: NovaScreen (NVS) Ion Channel Assay for Calcium Channel, Type L, Benzothiazepine Site (CaBTZCHL) (AID 2283337)
In short: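 Competitive displacement of a site-specific radioligand from rat cortex membranes, measured as signal loss against DMSO baseline by filter radiodetection after 1.5 h. Single-point 25 uM primary screen.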

[10] = target: Retinoic acid receptor alpha (Homo sapiens) (UniProt P10276); experiment: NVS_NR_hRARa_Agonist: NovaScreen (NVS) Nuclear Receptor Binding Assay for human Retinoic Acid Alpha Receptor Agonism (RAR) (AID 2283361)
Retinoic acid receptor alpha (Homo sapiens), sequence (P10276 whole entry, looked up): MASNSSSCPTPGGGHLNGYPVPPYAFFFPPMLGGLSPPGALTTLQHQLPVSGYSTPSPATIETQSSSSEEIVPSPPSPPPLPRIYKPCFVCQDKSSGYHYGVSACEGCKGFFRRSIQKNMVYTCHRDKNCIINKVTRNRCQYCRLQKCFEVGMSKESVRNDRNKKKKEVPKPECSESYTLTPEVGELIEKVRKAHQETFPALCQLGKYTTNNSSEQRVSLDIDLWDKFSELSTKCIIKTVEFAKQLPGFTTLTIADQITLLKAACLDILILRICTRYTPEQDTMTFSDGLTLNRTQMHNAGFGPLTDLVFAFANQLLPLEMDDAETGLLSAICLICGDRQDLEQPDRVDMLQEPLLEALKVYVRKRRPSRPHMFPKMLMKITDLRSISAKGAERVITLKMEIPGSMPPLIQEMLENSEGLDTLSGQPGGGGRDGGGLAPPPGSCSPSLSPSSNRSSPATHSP
In short: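 Cell-free TR-FRET binding readout with extracted receptor protein, read 2 hours after dosing; gain-of-signal fitted relative to DMSO. Screened in duplicate at 25 uM, actives then run in concentration-response.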

[11] = tested on: rat CYP3A1, gene 25642; experiment: NVS_ADME_rCYP3A1: NovaScreen (NVS) CYP450-related Enzyme Activity (ADME) Assay for rat CYP3A1 (AID 2283126)
In short: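 Cell-free recombinant CYP assay with fluorescent substrate, read 0.5 h after dosing. Screened at 10 uM in duplicate, hits at up to 20 uM in concentration-response; loss of signal versus acetonitrile baseline.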

[12] = target: PGR (gene 5241) (UniProt P06401); experiment: TOX21_PR_BLA_Followup_Agonist_ratio: Tox21 HEK293 Progesterone Receptor (PR) Agonism Beta-lactamase Follow-Up Assay, Ratio (AID 2283933)
PGR (gene 5241), sequence (P06401 whole entry, looked up): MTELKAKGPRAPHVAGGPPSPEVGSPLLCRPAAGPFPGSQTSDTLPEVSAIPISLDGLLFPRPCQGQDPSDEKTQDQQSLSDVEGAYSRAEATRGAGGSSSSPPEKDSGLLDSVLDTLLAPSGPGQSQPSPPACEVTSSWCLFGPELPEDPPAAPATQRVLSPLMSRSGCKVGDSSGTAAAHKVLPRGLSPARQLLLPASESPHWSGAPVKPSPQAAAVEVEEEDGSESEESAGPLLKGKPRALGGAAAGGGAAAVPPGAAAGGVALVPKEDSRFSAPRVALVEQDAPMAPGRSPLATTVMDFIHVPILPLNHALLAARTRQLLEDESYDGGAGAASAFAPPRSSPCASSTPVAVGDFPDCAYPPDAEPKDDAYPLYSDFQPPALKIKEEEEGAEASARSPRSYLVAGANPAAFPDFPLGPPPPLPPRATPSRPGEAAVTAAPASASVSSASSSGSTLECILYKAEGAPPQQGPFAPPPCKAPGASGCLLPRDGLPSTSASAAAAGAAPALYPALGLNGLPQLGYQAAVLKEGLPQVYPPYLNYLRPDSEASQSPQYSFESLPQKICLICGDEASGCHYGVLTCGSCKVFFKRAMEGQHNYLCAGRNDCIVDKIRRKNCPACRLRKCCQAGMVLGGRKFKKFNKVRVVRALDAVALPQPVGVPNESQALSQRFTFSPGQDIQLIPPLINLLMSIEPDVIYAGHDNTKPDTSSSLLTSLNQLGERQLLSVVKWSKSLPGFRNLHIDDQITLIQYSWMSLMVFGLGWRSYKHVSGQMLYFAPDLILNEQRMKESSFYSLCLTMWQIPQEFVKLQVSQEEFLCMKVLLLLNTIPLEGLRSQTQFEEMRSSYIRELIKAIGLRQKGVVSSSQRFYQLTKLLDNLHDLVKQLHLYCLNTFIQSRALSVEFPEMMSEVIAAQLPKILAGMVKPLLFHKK
In short: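 Agonist-mode follow-up in HEK293T cells carrying a UAS-driven beta-lactamase reporter, grown in 2% charcoal-stripped serum. Compounds act for 16 hr; activity is the ch2/ch1 cleavage ratio, with same-well CellTiter-Glo viability run in parallel.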

[13] = CCTE_Deisenroth_5AR_NBTE_acceptor: CCTE's 5alpha-reductase NanoBRET Target Engagement Assay - Autofluorescence Screen, Deisenroth Lab (AID 2284321; active = hit-call score of the fitted dose curve at least 0.9, where 1 is the maximum; inactive = score below 0.9;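 note: compound fluorescence in the acceptor channel under 460 nm excitation flags autofluorescence artifacts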); settings: actives raise or lower the signal
In short: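 Autofluorescence check: ToxCast chemicals, nominal 100 uM, excitation 460 nm, n=3 runs. Acceptor fluorescence endpoint, bidirectional fit relative to DMSO. Parent assay in HEK293T, 5 h post-dose.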

[14] = target: Sodium channel protein type 1 subunit alpha (Rattus norvegicus) (UniProt P04774); experiment: NVS_IC_rNaCh_site2: NovaScreen (NVS) Ion Channel Assay for rat Sodium Channel, Site 2 (NaCh) (AID 2283322);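 note: hit means loss of radioligand binding signal relative to DMSO so AC50 marks displacement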
In short: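 Membranes: rat forebrain. Format: competitive radioligand displacement, filter separation, scintillation readout, 1 h exposure. Primary screen in duplicate at 25 uM; actives retested in concentration series.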

[15] = target: human Dopamine Transporter (DAT), SLC6A3 (gene 6531) (UniProt Q01959); experiment: NVS_TR_hDAT: NovaScreen (NVS) Transporter Assay for human Dopamine Transporter (DAT) (AID 2283374);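 note: activity means loss of bound radioligand signal relative to DMSO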
human Dopamine Transporter (DAT), SLC6A3 (gene 6531), sequence (Q01959 whole entry, looked up): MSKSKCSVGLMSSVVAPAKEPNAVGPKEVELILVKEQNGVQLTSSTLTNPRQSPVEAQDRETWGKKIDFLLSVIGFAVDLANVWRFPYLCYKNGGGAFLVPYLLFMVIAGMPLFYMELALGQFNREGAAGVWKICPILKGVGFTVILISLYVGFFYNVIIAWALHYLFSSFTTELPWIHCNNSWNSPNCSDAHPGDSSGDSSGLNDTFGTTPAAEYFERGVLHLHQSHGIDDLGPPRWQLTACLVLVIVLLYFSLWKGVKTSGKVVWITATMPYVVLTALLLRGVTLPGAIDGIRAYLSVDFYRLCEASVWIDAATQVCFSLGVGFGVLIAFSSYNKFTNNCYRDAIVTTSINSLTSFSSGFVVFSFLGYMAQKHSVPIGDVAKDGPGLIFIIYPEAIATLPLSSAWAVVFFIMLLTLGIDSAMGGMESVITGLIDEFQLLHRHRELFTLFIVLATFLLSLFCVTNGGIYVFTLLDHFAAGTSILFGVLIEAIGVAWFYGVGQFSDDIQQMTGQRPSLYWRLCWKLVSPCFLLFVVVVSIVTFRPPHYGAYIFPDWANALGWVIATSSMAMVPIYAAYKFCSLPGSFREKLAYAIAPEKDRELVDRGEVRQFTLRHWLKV
In short: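 Cell-free radioligand displacement binding at human DAT, 1 h after dosing, with filtration and scintillation counting. Primary screen in duplicate at 25 uM, actives then in concentration series. Loss of bound signal versus DMSO scored.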

[16] = target: human Dual Specificity Protein Phosphatase 3 (DUSP3), DUSP3 (gene 1845) (UniProt P51452); experiment: NVS_ENZ_hDUSP3: NovaScreen (NVS) Enzymatic Assay for human Dual Specificity Protein Phosphatase 3 (DUSP3) (AID 2283152);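 note: phosphatase activity of recombinant human DUSP3 on a fluorogenic substrate without cells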
human Dual Specificity Protein Phosphatase 3 (DUSP3), DUSP3 (gene 1845), sequence (P51452 whole entry, looked up): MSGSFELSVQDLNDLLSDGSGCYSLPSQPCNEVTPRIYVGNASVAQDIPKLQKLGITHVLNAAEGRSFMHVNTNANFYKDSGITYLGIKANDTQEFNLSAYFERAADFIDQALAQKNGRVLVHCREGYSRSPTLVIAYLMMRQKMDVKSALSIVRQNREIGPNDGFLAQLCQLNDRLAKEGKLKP
In short: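 Cell-free assay with recombinant human DUSP3 and fluorogenic substrate, read by fluorescence intensity. Primary screen ran duplicate at 25 uM; actives followed up in concentration series; loss of signal versus DMSO scored.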

[17] = target: human Neurokinin, NK2 Receptor, TACR2 (gene 6865) (UniProt P21452); experiment: NVS_GPCR_hNK2: NovaScreen (NVS) G Protein-Coupled Receptor Assay for human Neurokinin, NK2 Receptor (AID 2283278);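 note: actives reduce bound radioligand signal relative to DMSO baseline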
human Neurokinin, NK2 Receptor, TACR2 (gene 6865), sequence (P21452 whole entry, looked up): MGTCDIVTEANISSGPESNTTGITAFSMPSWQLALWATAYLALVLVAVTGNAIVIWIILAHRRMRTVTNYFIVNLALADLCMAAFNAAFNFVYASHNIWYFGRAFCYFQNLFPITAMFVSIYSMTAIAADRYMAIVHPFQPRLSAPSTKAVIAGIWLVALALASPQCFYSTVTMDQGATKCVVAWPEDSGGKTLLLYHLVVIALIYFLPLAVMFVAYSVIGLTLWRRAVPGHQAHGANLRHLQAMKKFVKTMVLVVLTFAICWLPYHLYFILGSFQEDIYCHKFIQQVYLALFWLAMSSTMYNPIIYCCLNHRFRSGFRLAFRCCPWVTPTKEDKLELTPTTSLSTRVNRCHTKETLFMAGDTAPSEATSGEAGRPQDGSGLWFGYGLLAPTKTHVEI
In short: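 Cell-free radioligand binding using receptor protein extracted from CHO cells; readings taken 4 hours after chemical dosing by filter-based scintillation counting. Primary screen ran single concentration (25 uM) in duplicate; actives followed up in concentration series, loss-of-signal versus DMSO baseline.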

[18] = target: human Opioid Receptor Mu (Opiate Mu), OPRM1 (gene 4988) (UniProt P35372); experiment: NVS_GPCR_hOpiate_mu: NovaScreen (NVS) G Protein-Coupled Receptor Assay for human Opioid Receptor Mu (Opiate Mu) (AID 2283290);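 note: hits lower bound tracer signal versus DMSO meaning displacement of the ligand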
human Opioid Receptor Mu (Opiate Mu), OPRM1 (gene 4988), sequence (P35372 whole entry, looked up): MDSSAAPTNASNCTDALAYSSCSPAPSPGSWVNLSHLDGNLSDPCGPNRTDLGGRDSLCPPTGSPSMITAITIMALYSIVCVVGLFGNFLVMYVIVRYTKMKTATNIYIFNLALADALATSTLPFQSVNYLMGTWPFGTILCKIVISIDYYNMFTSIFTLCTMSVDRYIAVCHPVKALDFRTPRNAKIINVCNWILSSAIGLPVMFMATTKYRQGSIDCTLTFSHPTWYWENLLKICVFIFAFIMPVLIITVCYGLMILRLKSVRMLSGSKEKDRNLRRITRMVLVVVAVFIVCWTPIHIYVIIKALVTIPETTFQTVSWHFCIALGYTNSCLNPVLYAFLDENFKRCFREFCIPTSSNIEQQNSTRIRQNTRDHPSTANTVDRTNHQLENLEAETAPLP
In short: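 Primary screen in duplicate at 25 uM, with actives followed in concentration series. CHO-derived receptor membranes, cell-free; bound radioligand read by scintillation counting after filtration at 2.5 h, decrease scored against DMSO.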

[19] = target: chimpanzee Androgen Receptor (AR), AR (gene 747460) (UniProt O97775); experiment: NVS_NR_cAR: NovaScreen (NVS) Nuclear Receptor Binding Assay for chimpanzee Androgen Receptor (AR) (AID 2283346);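 note: radioligand displacement from AR measured by scintillation counting in a cell-free assay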
chimpanzee Androgen Receptor (AR), AR (gene 747460), sequence (O97775 whole entry, looked up): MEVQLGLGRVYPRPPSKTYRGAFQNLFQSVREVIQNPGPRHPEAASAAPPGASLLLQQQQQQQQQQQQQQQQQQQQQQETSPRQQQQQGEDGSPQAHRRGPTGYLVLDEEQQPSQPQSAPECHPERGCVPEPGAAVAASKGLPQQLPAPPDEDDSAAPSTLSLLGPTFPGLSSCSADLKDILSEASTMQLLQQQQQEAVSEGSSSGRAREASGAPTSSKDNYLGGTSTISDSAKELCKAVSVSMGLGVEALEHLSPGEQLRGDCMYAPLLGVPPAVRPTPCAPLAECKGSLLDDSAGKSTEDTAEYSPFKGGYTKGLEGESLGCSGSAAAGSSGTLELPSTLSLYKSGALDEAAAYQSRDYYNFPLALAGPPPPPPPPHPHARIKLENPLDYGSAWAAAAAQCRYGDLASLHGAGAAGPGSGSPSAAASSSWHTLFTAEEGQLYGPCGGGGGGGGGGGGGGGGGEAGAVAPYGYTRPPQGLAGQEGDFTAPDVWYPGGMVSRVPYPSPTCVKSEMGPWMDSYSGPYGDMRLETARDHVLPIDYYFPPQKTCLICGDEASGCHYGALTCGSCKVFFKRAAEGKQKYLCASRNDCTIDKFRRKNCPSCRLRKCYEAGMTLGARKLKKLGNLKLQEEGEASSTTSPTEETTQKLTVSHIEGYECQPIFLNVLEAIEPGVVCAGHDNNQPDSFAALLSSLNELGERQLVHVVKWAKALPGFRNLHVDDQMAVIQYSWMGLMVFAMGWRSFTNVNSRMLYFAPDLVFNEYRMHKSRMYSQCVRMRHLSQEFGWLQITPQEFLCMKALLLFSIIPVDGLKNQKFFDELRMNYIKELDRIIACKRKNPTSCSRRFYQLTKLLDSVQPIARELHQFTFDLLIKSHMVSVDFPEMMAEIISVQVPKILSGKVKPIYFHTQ
In short: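 Radioligand binding to chimpanzee AR expressed in Sf9/Sf21 cells, cell-free, measured 72 h after dosing by lysate-based scintillation counting. Loss of signal vs DMSO; initial duplicate screen at 25 uM, actives retested in concentration series.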

[20] = tested on: IYD (gene 389434); experiment: CCTE_GLTED_hIYD: CCTE's human Iodotyrosine Deiodinase (xIYD) Inhibition Assay, Great Lakes Toxicology and Ecology Division (GLTED) Lab (AID 2284317);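 note: cell-free human IYD enzyme made in baculovirus insect cells; iodide freed from monoiodotyrosine measured by cerium arsenite color change at 420 nm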
In short: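 First, recombinant human IYD (baculovirus-insect cells), MIT and chemical incubated 3 h. Next, iodide isolated on Dowex. Finally, Sandell-Kolthoff rate read at 420 nm, with platewise normalization to MNT and solvent controls.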

## O=c1c2ccccc2c(=O)c2c1cc(Cl)c1[nH]c3c([nH]c12)c(Cl)cc1c(=O)c2ccccc2c(=O)c13
[1]
  outcome: inactive

## O=P1(NCCCl)OCCCN1CCCl (centres undefined)
[2]
  outcome: inactive

## O=c1[nH]c(Cl)c(Cl)cc1Cl
[3]
  AC50: 0.631 µM (active)

## CCC(=O)c1ccc(Cl)cc1
[4]
  outcome: inactive

## Cc1ccc(OP(=O)(Oc2ccc(C)cc2)Oc2ccc(C)cc2)cc1 (tested in a mixture with another compound)
[5]
  outcome: inactive
[6]
  AC50: 58.4 µM (active)
[7]
  outcome: inactive
[8]
  AC50: 25.6 µM (active)

## O=C(O)CCCc1ccc(N(CCCl)CCCl)cc1
[9]
  outcome: inactive

## O=C=Nc1ccccc1
[10]
  AC50: 9.8 µM (active)

## CCOC(=O)NC(=S)Nc1ccccc1NC(=S)NC(=O)OCC
[11]
  AC50: 1.53 µM (active)

## N#Cc1cc(I)c(O)c(I)c1
[12]
  outcome: inactive

## O=P(O)(Oc1ccccc1)Oc1ccccc1
[13]
  outcome: inactive

## CC(C)(C)C(O)C(Oc1ccc(-c2ccccc2)cc1)n1cncn1 (centres undefined)
[14]
  outcome: inactive
[15]
  AC50: 13.4 µM (active)

## CCc1cc(C)cc(CC)c1-c1c(OC(=O)C(C)(C)C)n2n(c1=O)CCOCC2
[14]
  outcome: inactive

## Nc1ccc(-c2ccc(N)c(N)c2)cc1N
[16]
  AC50: 8.44 µM (active)

## O=C1C(Cl)=C(Cl)C(=O)C(Cl)=C1Cl
[16]
  AC50: 1.19 µM (active)
[17]
  AC50: 1.07 µM (active)
[18]
  AC50: 4.48 µM (active)

## CC[N+](=O)[O-]
[19]
  outcome: inactive

## O=C1C=CC(=O)C=C1
[17]
  AC50: 0.927 µM (active)
[18]
  AC50: 9.86 µM (active)
[15]
  AC50: 13.9 µM (active)

## Nc1ccc(Cl)c(Cl)c1
[19]
  AC50: 25 µM (active)

## CCCCCCCCCCCCCCCC[N+](C)(C)C
[20]
  AC50: 38.7 µM (active)

## CC(C)c1ccc(O)cc1
[13]
  outcome: inactive

## CCC1CCC(=O)O1 (centres undefined)
[20]
  outcome: inactive

## C[C@]12CC[C@H]3[C@@H](CC[C@@]45O[C@@H]4C(O)=C(C#N)C[C@]35C)[C@@H]1CC[C@@H]2O
[12]
  outcome: inactive
